Source: PubChem BioAssay
CHX counter = Cycloheximide Counterscreen for Small Molecule Inhibitors of Shiga Toxin; cell reporter, cycloheximide protein synthesis inhibition counterscreen; max response, %; 300,000 tested, 12% active; AID 2314, 2010; in the data active means max response mostly above about 13%, no sharp cut-off; inactive means mostly below about 14%; further: read at 38.3 µM for the half of the compounds with a filed dose; 0% is about no effect
HCMV antiviral = qHTS Assay for inhibitors of the human cytomegalovirus (HCMV); HFF cells, HCMV-luciferase reporter, 72 h; stronger effect = lower value; activity change, negative = inhibition, % at 57.5 µM; 410,000 tested, 4.5% active; AID 1259415, 2018; in the data active means activity change below about -60%; inconclusive means no clear call, values can overlap the other calls; inactive means above about -39%; further: on the % scale 0 is the no-effect control and ±100 the full control effect
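Inhibition of viral replication was scored as loss of reporter luminescence in HFFs infected with HCMV-luciferase (MOI 1 PFU/cell) for 72 h; compounds tested at 2 doses, normalized to buffer and Salinomycin controls.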
Shiga inhibitor = A qHTS for Small Molecule Inhibitors of Shiga Toxin | inhibition, % at 38.7 µM | AID 2315, 2010 | 290,000 tested, 9.2% active | Vero cells, Shiga toxin protein synthesis inhibition reporter; in the data active means inhibition mostly above about 28%, no sharp cut-off; inactive means mostly below about 43%; further: 0% is about no effect
Pf growth 96h = Primary qHTS for delayed death inhibitors of the malarial parasite plastid, 96 hour incubation | P. falciparum luciferase reporter growth, 96 h | Potency, µM (highest dose often 28.7 µM), for the others: at the highest dose activity change, negative = inhibition, hits mostly inhibitors | 320,000 tested, 6.9% active | AID 504834, 2011; further: potency means the concentration at half of the fitted maximal effect; on the % scale 0 is the no-effect control and ±100 the full control effect
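P. falciparum expressing integrated firefly luciferase grown in erythrocytes (2% hematocrit, 0.05% parasitemia final) with compounds for 96 hours at 37 C, 5% CO2. Growth inhibition read as loss of luminescence after adding luciferase detection reagent.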
Pf growth 48h = Primary qHTS for delayed death inhibitors of the malarial parasite plastid, 48 hour incubation; Potency, µM (titrated, usually from 28.7 µM), inactives show at the top dose activity change, negative = inhibition, actives largely listed as inhibitors; 310,000 tested, 5.9% active; P. falciparum luciferase growth in erythrocytes, 48 h; further: potency means the concentration at half of the fitted maximal effect; on the % scale 0 is the no-effect control and ±100 the full control effect
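Here the parasites carry a stable luciferase gene and grow inside erythrocytes in Albumax-based RPMI medium with compound for one erythrocytic cycle. Activity is scored as loss of luminescent signal.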
The depositor's hits bear a star; i = inactive; ? = inconclusive; / = not tested or not shown; [ ] = another dose, or the depositor's remark. Compounds with a hit are over-represented: about 20% of the library has one in this group of screens. Unless noted, the call rests on the fitted dose curve; in most records, active means well fitted inhibition curve with a large enough effect; inconclusive means small, poorly fitted or top-dose-only effect, or another doubt; inactive means no such curve, though single readings can be large or run the other way.

SMILES	CHX counter	HCMV antiviral	Shiga inhibitor	Pf growth 96h	Pf growth 48h
COc1ccc(C(C)=O)cc1CN1CC=C(c2ccccc2)CC1	-9	/	-10	?	-20%
Cc1ccc(NC(=O)C2CCCN2c2nn3c(=O)cc(C)nc3s2)cc1 (centres undefined)	-1	4	-5	12µM*	14%
Cc1cc(C)n(-c2nnc(NC34CC5CC(CC(C5)C3)C4)nn2)n1	37*	48	21*	2.9µM*	3.3µM*
c1ccc(CNCCCNCCCCNCCCNCc2ccccc2)cc1	/	-97*	/	/	/
Cc1cccc(S(=O)(=O)N2CN(Cc3ccco3)c3nc4ccccc4nc32)c1	-3	60	-3	?	?
CC(=O)c1c[nH]c(C(=O)NCc2ccccc2Cl)c1	-2	-16	-17	14%	-2%
O=C(CCS(=O)(=O)c1cccs1)Nc1ccc(C(=O)NC2CCCC2)cc1	-3	-32	22	?	-36%[1.15 µM]
Cc1ccc(Nc2nc3ccccc3c(=O)s2)cc1	-3	?	26	?	9%
Nc1ccc2nc(-c3cccc(-c4nc5ccc(N)cc5[nH]4)n3)[nH]c2c1	1	-39	-5	0.52µM*	2.1µM*
Nc1cc(C(=O)c2cccs2)ccc1Cl	17*	-16	34	?	/
CCCn1c(NC(=O)c2ccc(Br)cc2)nc2ccccc21	9	65	-2	2.9µM*	/
COc1ccc(Nc2nc(Nc3ccc(OC)cc3)nc(SC3=NCCS3)n2)cc1	-8	-19	-13	12µM*	/
O=C(COc1ccc(Br)cc1)N1CCN(Cc2ccc3c(c2)OCO3)CC1	-1	-7	1	3%	1%
Cc1cccc(NC(=S)NNC(=O)c2nn(C)cc2Cl)c1	25*	43	34	0%	34%
COC(=O)CCC(=O)OC1(C)C(=O)C=C2C=C(C3CC3)N(Cc3ccc4c(c3)OCO4)C=C2C1=O (centres undefined)	-1	5	-5	13µM*	?
Cc1cc2ccccc2n1CCNC(=O)C(C)Oc1ccccc1 (centres undefined)	11	6	2	?	?
Cc1cc2c(c(=O)n1Cc1ccccc1)C1O[C@](c3ccsc3)(Cc3cc(C#N)ccc31)O2	-1	/	i	22%[5.75 µM]	1.7µM*
CCOc1cc(/C=C2\SC(=S)N(NS(=O)(=O)c3ccccc3)C2=O)ccc1O	-6	50	-5	23%	-1%
CN(C)/C(=N\S(=O)(=O)c1ccc(Cl)cc1)c1ccc(F)cc1	-3	23	-3	15%	0%
COc1cccc(NC(=O)CCC(=O)Nc2ccc3nc(N4CCOCC4)cc(C)c3c2)c1	37*	44	81*	16%	97%
COc1ccc(N2CCN(C(c3ccccc3)c3nnc(-c4ccccc4Cl)o3)CC2)cc1 (centres undefined)	/	9	/	/	/
CC(C)(C)c1ccc(/C=C/C(=O)c2ccc(NC3=NCCCS3)cc2)cc1	31*	73	78*	?	17µM*
Fc1cccc(CSc2nc3ccncc3[nH]2)c1	32*	72	50*	0%	137%
O=C(CSc1ncnc2c1oc1ccccc12)c1cccs1	23*	88	42*	114%	55%
COc1cccc(-n2nnc3c(=O)n(CC(=O)Nc4ccc(C)cc4)cnc32)c1	-1	7	4	21%	33%[1.15 µM]
SMILES	CHX counter	HCMV antiviral	Shiga inhibitor	Pf growth 96h	Pf growth 48h
N#Cc1c(NC(=O)c2ccccc2Cl)n(Cc2ccccc2)c2nc3ccccc3nc12	-6	-70*	-9	?	?
CC(=NNS(=O)(=O)c1cccc([N+](=O)[O-])c1)c1ccc(-n2ccnc2)cc1	/	-10	/	/	/
O=C(/C=C/c1ccccc1[N+](=O)[O-])Nc1cccc(S(=O)(=O)NC2=NCCCCC2)c1	/	1	/	/	/
COc1ccccc1Oc1c(NS(=O)(=O)c2ccc(C(C)(C)C)cc2)nc(-c2ncccn2)nc1OCCO	/	-10	/	-22%	0%
O=C(CN1C(=O)CCc2cc(S(=O)(=O)N3CCOCC3)ccc21)Nc1cccc(C(F)(F)F)c1	/	33	/	/	/
CCCCN1C(=O)CN(C2CCCCCC2)C(=O)C1c1ccc(OCC)c(OC)c1 (centres undefined)	/	30	/	/	/
CC(C)c1ccc(NC(=O)COC(=O)C2CC3C=CC2C3)cc1 (centres undefined)	/	-6	/	/	/
CCOC(=O)N1CCN(S(=O)(=O)c2ccc(F)c(C(=O)Nc3ccc(C)c(Cl)c3)c2)CC1	-5	-26	-11	-3%	13µM*
CCCCCCC(N)CC(=O)O (centres undefined)	-2	9	-3	/	6%
O=C(CNC1=NCCC1)c1ccc(Cl)cc1	-2	22	-4	12µM*	?
COc1ccc(-c2cc(=Nc3ccc(C(=O)O)cc3)c3cc(C)ccc3o2)cc1	63*	7	161*	0%	272%
O=C(c1cccs1)N1N=C(c2ccccc2)CC1c1ccccc1 (centres undefined)	1	?	-5	2.6µM*	?
Cc1cccc(Nc2nc(-c3ccc(F)c(C)c3)cs2)n1	49*	178	113*	10%	11%
CC1=NN(c2ccc(C)c(C)c2)C(=O)/C1=C\C=C\c1ccc([N+](=O)[O-])o1	44*	-88*	88*	?	1%
COc1ccc(C(=O)N/N=C/c2ccccc2C(=O)O)cc1OC	1	0	-6	13%	70%
Cc1cccc(OCC(=O)NC(=S)N2CCCc3ccccc32)c1	35*	5	i	9.3µM*	?
COC(=O)c1cc(NC(=O)CN(c2ccccc2)S(=O)(=O)N(C)C)ccc1Cl	/	7	/	/	/
N#Cc1cccc(N2[C@@H](Cc3cc4ccccc4n3Cc3ccccc3)COC[C@H]2Cc2ccc3ccccc3c2)c1	/	12	/	/	/
Clc1ccc(-c2cc(COc3ccccc3)on2)cc1	38*	-25	105*	155%	232%
CC1CCC2C(C)C3C(CC4[C@@H]5CC=C6C[C@@H](O)CC[C@]6(C)C5CC[C@]34C)N2C1 (some centres undefined)	14	/	-5	/	/
Cc1ccccc1NC(=O)c1ccc(NC(=O)c2ccco2)cc1	27*	6	39	/	27%
CCNS(=O)(=O)c1ccc(NC(=O)c2ccccc2OCC)cc1	-1	11	17	/	-5%
CCOC(=O)C1=C(C)OC(N)=C(C#N)C1c1c(C)nn(-c2ccccc2)c1Cl (centres undefined)	-2	29	-5	7%	?
CCC(C)Sc1ccc([C@H]2N[C@@](Cc3ccccc3)(C(=O)OC)[C@H]3C(=O)N(CC)C(=O)[C@@H]23)cc1 (some centres undefined)	/	25	/	1.7µM*	3.3µM*
CC(C)(C)CC(C)(C)NC(=O)C(C1CC1)N1C(=O)C(=O)c2ccccc21 (centres undefined)	/	22	/	/	/
O=c1[nH]c2ccccc2n1C1CCN(C(c2cccc3ccccc23)c2nnnn2Cc2ccccc2)CC1 (centres undefined)	/	-75*	/	/	/
COc1ccccc1-c1sc2cc3c(cc2c1C#CC1(O)CCCCC1)OCO3	/	-23	/	4.7µM*	?
